Source: the supplement of paper PMC10849652
Of roughly 8,800 targets only a part is listed; those with a hit were picked by preference. About 0.5% of all pairs of compound and target were hits.

How the values were obtained:
Assay in all cases: log2 fold change, soluble protein after heating vs DMSO (PISA); higher = thermal stabilisation; K562 lysate, 10 uM; active = over 0.2 and 3.5 SD of the protein, either way, in both replicates (recomputed)
erlotinib = compound: C#Cc1cccc(Nc2ncnc3cc(OCCOC)c(OCCOC)cc23)c1 [erlotinib]
In short: (§1)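 Following dounce homogenisation of K562 pellets in PBS pH 7.4 with 1 mM MgCl2, crude extract at 1 mg/mL protein was incubated for 30 min with 10 μM compound. Aliquots were then heated for 3 min over 48°C-58°C and pooled, NP-40 was added to 0.5% at 4°C, and soluble protein was recovered as the supernatant at 21,000xg for 90 min. Channel-sum-equalised TMTpro 16plex LC-MS/MS quantified this protein. Each value, from duplicates, is a log-two fold change in thermal stability relative to solvent controls.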

[1] = compound: C/C(=N\NC(=O)C1=CC(=CC=C1)S(=O)(=O)N2CCOCC2)/C3=C(C=CC(=C3)Cl)O
In short: as §1

[2] = compound: C1=CC(=CC=C1C2=NC3=C(N2)C=C(C=C3)C(=O)N)OC4=CC=C(C=C4)Cl
In short: as §1

[3] = compound: C1=CC2=C(C=CC(=C2)/C=C\3/C(=O)NC(=NCC4=CC=CS4)S3)N=C1
In short: as §1

[4] = compound: C1=CC2=NC=CN=C2C=C1/C=C/3\C(=O)NC(=O)S3
In short: as §1

[5] = compound: C1=CC=C(C=C1)C2=NC(=C(N2)C3=CC=NC=C3)C4=CC(=C(C=C4)Cl)O
In short: as §1

[6] = compound: C1=CC=C2C(=C1)C3=NNC4=CC=CC(=C43)C2=O
In short: as §1

[7] = compound: C1CCN(C1)C(=O)NC2=CC=CC(=C2)NC3=NC=C(C(=N3)NCCC4=CN=CN4)Br
In short: as §1

[8] = compound: C1CN(CCC1(CC2=CC=C(C=C2)Cl)N)C3=NC=NC4=C3C=CN4
In short: as §1

IRAK-1-4 Inhibitor I = compound: C1COCCN1CCN2C3=CC=CC=C3N=C2NC(=O)C4=CC(=CC=C4)[N+](=O)[O-] [IRAK-1-4 Inhibitor I]
In short: as §1

Measured: log2 fold change

FAM83D (UniProt Q9H4H8)
inactive: erlotinib 0.033 | [1] 0.013 | [2] -0.049 | [3] 0.006 | [4] 0 | [5] -0.009 | [6] -0.003 | [7] -0.005 | [8] -0.004 | IRAK-1-4 Inhibitor I 0.019

EMP3 (UniProt P54852)
Chain of UniProt P54852 (P54852 whole entry, looked up): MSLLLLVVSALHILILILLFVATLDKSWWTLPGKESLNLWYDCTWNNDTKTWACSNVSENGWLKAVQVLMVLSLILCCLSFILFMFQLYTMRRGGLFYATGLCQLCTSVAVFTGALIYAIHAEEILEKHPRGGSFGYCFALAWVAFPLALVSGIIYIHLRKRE
inactive: erlotinib 0.008 | [1] -0.015 | [2] 0.018 | [3] 0.017 | [4] 0.004 | [5] 0 | [6] 0.007 | [7] -0.002 | [8] 0.029 | IRAK-1-4 Inhibitor I 0.053

GGA2 (UniProt Q9UJY4)
Chain of UniProt Q9UJY4 (Q9UJY4 whole entry, looked up): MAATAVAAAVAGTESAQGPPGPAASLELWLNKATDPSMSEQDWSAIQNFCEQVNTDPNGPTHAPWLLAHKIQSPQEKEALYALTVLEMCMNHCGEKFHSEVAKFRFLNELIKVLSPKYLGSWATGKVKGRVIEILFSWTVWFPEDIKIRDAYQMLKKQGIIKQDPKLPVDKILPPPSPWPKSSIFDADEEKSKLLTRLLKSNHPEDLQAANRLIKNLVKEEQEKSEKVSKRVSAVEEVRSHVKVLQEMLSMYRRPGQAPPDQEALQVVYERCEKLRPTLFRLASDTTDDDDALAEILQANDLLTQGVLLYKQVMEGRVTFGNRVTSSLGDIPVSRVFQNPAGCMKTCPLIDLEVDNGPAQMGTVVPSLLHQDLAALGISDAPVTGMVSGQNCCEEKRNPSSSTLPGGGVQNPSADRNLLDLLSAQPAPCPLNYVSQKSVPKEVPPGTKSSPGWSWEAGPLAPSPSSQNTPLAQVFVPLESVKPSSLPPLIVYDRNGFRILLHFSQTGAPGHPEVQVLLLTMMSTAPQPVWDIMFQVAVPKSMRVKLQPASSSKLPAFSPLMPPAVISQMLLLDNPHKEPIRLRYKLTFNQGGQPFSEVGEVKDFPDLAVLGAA
inactive: erlotinib -0.014 | [1] 0.042 | [2] 0.064 | [3] 0.016 | [4] 0.019 | [5] 0.014 | [6] -0.054 | [7] 0.074 | [8] 0.034 | IRAK-1-4 Inhibitor I 0.01

FUBP3 (UniProt Q96I24)
inactive: erlotinib -0.023 | [1] 0.003 | [2] 0.04 | [3] 0.007 | [4] -0.009 | [5] -0.141 | [6] -0.033 | [7] -0.038 | [8] 0.003 | IRAK-1-4 Inhibitor I 0.023

GBF1 (UniProt Q92538)
inactive: erlotinib 0.044 | [1] 0.043 | [2] -0.036 | [3] -0.009 | [4] 0.002 | [5] -0.008 | [6] -0.012 | [7] -0.007 | [8] 0.023 | IRAK-1-4 Inhibitor I 0.058

EHD2 (UniProt Q9NZN4)
Chain of UniProt Q9NZN4 (Q9NZN4 whole entry, looked up): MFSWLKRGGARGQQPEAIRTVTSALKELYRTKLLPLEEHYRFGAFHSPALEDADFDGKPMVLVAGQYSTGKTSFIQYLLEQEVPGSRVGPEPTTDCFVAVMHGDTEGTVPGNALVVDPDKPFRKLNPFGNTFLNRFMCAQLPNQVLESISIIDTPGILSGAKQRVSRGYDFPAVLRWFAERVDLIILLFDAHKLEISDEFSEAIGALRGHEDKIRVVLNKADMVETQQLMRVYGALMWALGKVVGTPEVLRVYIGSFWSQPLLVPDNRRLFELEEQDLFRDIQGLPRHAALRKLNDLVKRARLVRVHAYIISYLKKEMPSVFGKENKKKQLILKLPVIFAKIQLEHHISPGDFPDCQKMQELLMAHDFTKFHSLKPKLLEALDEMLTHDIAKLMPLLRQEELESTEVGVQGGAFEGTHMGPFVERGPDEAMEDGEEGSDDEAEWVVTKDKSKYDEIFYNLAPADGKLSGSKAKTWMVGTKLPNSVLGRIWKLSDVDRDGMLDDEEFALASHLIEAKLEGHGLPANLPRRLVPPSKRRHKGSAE
inactive: erlotinib 0.048 | [1] -0.167 | [2] -0.043 | [3] -0.063 | [4] 0.012 | [5] -0.002 | [6] -0.071 | [7] -0.004 | [8] 0.012 | IRAK-1-4 Inhibitor I 0.01

EEFSEC (UniProt P57772)
inactive: erlotinib -0.006 | [1] 0.054 | [2] -0.044 | [3] -0.022 | [4] 0.006 | [5] -0.044 | [6] -0.054 | [7] -0.025 | [8] -0.007 | IRAK-1-4 Inhibitor I -0.024

FDX2 (UniProt Q6P4F2)
Chain of UniProt Q6P4F2 (Q6P4F2 whole entry, looked up): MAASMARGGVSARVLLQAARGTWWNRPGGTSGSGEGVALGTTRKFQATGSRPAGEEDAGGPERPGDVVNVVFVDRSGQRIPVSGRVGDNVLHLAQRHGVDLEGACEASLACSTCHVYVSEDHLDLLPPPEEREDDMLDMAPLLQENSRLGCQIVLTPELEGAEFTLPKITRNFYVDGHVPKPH
inactive: erlotinib -0.051 | [1] 0.063 | [2] 0.044 | [3] 0.065 | [4] -0.009 | [5] -0.041 | [6] -0.054 | [7] -0.402 | [8] -0.17 | IRAK-1-4 Inhibitor I 0.05

FAM120B (UniProt Q96EK7)
Chain of UniProt Q96EK7 (Q96EK7 whole entry, looked up): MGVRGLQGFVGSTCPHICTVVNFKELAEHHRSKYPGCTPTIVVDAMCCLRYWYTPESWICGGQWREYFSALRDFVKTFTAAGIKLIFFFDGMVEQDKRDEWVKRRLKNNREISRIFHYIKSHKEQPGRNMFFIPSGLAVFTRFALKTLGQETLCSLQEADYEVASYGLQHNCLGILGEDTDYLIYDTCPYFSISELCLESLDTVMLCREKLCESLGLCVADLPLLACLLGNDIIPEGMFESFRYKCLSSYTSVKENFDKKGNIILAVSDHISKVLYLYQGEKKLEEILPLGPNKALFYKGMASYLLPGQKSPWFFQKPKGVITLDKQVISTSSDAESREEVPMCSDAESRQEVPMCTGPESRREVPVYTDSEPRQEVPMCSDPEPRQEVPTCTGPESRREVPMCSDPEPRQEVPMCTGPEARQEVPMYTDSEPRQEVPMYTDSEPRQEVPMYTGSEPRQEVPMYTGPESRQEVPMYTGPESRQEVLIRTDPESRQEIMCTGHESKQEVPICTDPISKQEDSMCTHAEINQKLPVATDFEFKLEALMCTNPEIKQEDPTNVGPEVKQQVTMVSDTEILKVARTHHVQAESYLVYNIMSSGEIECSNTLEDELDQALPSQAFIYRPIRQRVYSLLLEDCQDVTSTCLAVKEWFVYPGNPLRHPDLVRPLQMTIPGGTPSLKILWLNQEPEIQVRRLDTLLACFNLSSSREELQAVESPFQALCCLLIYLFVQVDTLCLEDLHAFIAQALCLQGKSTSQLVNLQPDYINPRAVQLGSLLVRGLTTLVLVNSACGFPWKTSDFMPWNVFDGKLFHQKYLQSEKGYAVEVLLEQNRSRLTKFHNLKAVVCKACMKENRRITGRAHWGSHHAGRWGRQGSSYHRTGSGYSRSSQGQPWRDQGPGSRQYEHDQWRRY
inactive: erlotinib 0.056 | [1] -0.032 | [2] 0.036 | [3] 0.035 | [4] 0.02 | [5] -0.004 | [6] 0.044 | [7] -0.013 | [8] 0.007 | IRAK-1-4 Inhibitor I 0.009

GCLM (UniProt P48507)
inactive: erlotinib -0.012 | [1] 0.021 | [2] 0.006 | [3] 0.007 | [4] 0.023 | [5] -0.001 | [6] -0.034 | [7] 0.014 | [8] 0.039 | IRAK-1-4 Inhibitor I 0.016

GFPT1 (UniProt Q06210)
inactive: erlotinib 0.031 | [1] -0.008 | [2] 0.003 | [3] 0.013 | [4] -0.008 | [5] 0.001 | [6] -0.014 | [7] -0.021 | [8] 0.008 | IRAK-1-4 Inhibitor I 0.006

DYNC1I2 isoform 5 (UniProt Q13409)
inactive: erlotinib -0.005 | [1] 0.001 | [2] -0.001 | [3] 0.009 | [4] 0 | [5] 0.009 | [6] 0.019 | [7] -0.007 | [8] 0.016 | IRAK-1-4 Inhibitor I 0.018

ESRRA (UniProt P11474)
inactive: erlotinib 0.065 | [1] 0.171 | [2] -0.037 | [3] 0.06 | [4] -0.131 | [5] -0.033 | [6] -0.112 | [7] -0.018 | [8] 0.2 | IRAK-1-4 Inhibitor I 0.029

ENGASE (UniProt Q8NFI3)
inactive: erlotinib 0.036 | [1] 0 | [2] 0.043 | [3] -0.069 | [4] 0.008 | [5] 0.002 | [6] -0.04 | [7] 0.009 | [8] 0.043 | IRAK-1-4 Inhibitor I 0.007

FARSB (UniProt Q9NSD9)
inactive: erlotinib -0.004 | [1] 0.019 | [2] -0.007 | [3] -0.01 | [4] -0.02 | [5] 0.039 | [6] -0.021 | [7] -0.004 | [8] 0.011 | IRAK-1-4 Inhibitor I -0.027

FBLL1 (UniProt A6NHQ2)
Chain of UniProt A6NHQ2 (A6NHQ2 whole entry, looked up): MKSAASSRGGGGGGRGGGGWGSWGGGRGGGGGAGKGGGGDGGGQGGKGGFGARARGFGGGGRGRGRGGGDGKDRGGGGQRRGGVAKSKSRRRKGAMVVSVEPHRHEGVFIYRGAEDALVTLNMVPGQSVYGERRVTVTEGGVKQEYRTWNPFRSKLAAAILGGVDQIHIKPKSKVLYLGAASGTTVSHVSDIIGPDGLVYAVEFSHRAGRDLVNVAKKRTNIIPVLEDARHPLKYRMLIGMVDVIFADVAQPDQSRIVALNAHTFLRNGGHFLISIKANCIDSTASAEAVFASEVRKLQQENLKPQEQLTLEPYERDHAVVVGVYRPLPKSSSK
inactive: erlotinib -0.003 | [1] -0.015 | [2] -0.008 | [3] 0.059 | [4] 0.075 | [5] -0.031 | [6] -0.031 | [7] 0.021 | [8] 0.022 | IRAK-1-4 Inhibitor I -0.004

EIF3I (UniProt Q13347)
inactive: erlotinib 0.013 | [1] 0.033 | [2] -0.029 | [3] 0.001 | [4] 0.022 | [5] 0 | [6] -0.026 | [7] 0.004 | [8] -0.007 | IRAK-1-4 Inhibitor I -0.039

GEMIN5 (UniProt Q8TEQ6)
inactive: erlotinib -0.001 | [1] 0.004 | [2] -0.012 | [3] 0.015 | [4] 0.032 | [5] -0.006 | [6] -0.034 | [7] 0 | [8] -0.006 | IRAK-1-4 Inhibitor I -0.025

EDC4 (UniProt Q6P2E9)
inactive: erlotinib 0.002 | [1] -0.026 | [2] -0.022 | [3] 0.001 | [4] 0.006 | [5] -0.001 | [6] -0.02 | [7] -0.015 | [8] 0.014 | IRAK-1-4 Inhibitor I 0.013

EPHX2 (UniProt P34913)
Chain of UniProt P34913 (P34913 whole entry, looked up): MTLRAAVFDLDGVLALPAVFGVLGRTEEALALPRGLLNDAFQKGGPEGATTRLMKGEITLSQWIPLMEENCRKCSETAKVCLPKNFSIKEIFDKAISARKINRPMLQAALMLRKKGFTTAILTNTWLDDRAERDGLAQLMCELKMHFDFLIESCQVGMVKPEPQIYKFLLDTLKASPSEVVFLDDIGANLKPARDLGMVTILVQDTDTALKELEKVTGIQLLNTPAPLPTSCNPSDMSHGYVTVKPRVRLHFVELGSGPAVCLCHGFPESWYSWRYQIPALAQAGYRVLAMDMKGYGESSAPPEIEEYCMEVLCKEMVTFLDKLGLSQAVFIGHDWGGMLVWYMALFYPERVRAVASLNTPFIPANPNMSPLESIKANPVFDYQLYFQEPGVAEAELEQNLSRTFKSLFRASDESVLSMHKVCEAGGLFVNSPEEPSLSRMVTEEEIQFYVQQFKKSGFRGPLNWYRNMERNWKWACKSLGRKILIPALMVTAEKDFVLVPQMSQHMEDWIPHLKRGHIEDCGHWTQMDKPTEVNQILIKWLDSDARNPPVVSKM
inactive: erlotinib -0.024 | [1] 0.133 | [2] 0.156 | [3] 0.036 | [4] -0.023 | [5] -0.014 | [6] 0.014 | [7] 0.077 | [8] -0.002 | IRAK-1-4 Inhibitor I -0.014

FANCD2 isoform 1 (UniProt Q9BXW9)
inactive: erlotinib 0.059 | [1] 0.002 | [2] 0.019 | [3] -0.049 | [4] 0.01 | [5] 0.006 | [6] -0.092 | [7] -0.062 | [8] 0.095 | IRAK-1-4 Inhibitor I 0.036

EEF1A1P5 (UniProt Q5VTE0)
inactive: erlotinib 0.014 | [1] -0.054 | [2] 0.023 | [3] 0 | [4] 0.001 | [5] -0.01 | [6] -0.065 | [7] -0.048 | [8] 0.022 | IRAK-1-4 Inhibitor I 0.003

DYNC1I2 isoform 2 (UniProt Q13409)
inactive: erlotinib -0.012 | [1] -0.032 | [2] 0.108 | [3] -0.088 | [4] -0.127 | [5] -0.002 | [6] 0.055 | [7] 0.005 | [8] -0.006 | IRAK-1-4 Inhibitor I 0.01

EGLN1 (UniProt Q9GZT9)
inactive: erlotinib 0.006 | [1] 0.016 | [2] 0.034 | [3] 0.028 | [4] -0.027 | [5] 0.006 | [6] -0.005 | [7] 0.015 | [8] -0.019 | IRAK-1-4 Inhibitor I -0.021

EFCAB14 (UniProt O75071)
inactive: erlotinib 0.019 | [1] 0.115 | [2] 0.043 | [3] -0.036 | [4] -0.019 | [5] -0.042 | [6] -0.022 | [7] 0.01 | [8] 0.042 | IRAK-1-4 Inhibitor I 0.011

FIBP (UniProt O43427)
inactive: erlotinib -0.071 | [1] -0.027 | [2] 0.022 | [3] 0.067 | [4] 0.018 | [5] 0.041 | [6] 0.079 | [7] -0.064 | [8] 0.029 | IRAK-1-4 Inhibitor I 0.006

FKBP1A (UniProt P62942)
Chain of UniProt P62942 (P62942 whole entry, looked up): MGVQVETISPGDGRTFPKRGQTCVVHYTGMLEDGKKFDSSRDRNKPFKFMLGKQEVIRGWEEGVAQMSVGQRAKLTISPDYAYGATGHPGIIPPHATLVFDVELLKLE
inactive: erlotinib -0.024 | [1] 0.063 | [2] 0.015 | [3] -0.061 | [4] 0 | [5] 0.024 | [6] 0.091 | [7] -0.044 | [8] 0.062 | IRAK-1-4 Inhibitor I 0.071

EPRS (UniProt P07814)
Chain of UniProt P07814 (P07814 whole entry, looked up): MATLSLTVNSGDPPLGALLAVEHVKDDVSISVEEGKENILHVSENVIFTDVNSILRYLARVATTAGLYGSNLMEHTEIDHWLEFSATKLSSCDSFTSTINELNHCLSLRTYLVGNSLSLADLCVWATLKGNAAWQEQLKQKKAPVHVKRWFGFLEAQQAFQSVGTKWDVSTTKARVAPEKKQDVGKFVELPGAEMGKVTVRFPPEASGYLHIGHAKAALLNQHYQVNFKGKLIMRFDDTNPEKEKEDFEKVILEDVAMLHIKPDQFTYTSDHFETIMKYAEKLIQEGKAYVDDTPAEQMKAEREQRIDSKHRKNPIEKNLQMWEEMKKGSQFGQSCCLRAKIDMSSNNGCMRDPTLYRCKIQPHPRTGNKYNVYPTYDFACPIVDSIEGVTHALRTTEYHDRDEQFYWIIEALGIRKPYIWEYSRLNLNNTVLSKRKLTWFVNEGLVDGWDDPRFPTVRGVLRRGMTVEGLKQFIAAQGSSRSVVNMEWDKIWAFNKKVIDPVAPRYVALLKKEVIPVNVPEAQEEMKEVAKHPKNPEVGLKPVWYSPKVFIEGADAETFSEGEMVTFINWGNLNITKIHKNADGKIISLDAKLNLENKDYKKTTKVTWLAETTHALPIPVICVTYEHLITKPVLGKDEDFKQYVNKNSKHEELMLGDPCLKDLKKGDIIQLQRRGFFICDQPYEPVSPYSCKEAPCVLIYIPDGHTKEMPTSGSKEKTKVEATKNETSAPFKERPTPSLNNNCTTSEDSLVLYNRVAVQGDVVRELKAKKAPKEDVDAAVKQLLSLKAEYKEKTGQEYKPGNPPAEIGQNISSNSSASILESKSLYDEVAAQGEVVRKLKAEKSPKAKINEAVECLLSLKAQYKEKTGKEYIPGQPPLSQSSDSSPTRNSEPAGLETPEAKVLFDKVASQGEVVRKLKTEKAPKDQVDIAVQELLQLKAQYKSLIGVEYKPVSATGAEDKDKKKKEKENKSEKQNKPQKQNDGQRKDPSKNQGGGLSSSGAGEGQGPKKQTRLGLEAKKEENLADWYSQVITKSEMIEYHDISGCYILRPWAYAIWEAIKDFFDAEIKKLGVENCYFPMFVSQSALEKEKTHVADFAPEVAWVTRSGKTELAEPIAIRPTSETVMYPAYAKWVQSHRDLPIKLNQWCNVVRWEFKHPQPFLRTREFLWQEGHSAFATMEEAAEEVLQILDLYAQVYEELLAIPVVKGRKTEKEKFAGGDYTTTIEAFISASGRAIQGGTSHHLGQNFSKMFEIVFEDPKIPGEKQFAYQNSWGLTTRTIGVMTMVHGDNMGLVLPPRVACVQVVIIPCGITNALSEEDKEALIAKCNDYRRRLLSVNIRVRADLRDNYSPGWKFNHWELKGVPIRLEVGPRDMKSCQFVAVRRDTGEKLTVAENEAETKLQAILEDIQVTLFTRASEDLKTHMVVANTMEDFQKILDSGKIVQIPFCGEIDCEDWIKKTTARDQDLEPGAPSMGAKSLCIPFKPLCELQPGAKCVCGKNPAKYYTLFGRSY
inactive: erlotinib 0.028 | [1] 0.032 | [2] -0.007 | [3] 0.01 | [4] 0.014 | [5] 0.017 | [6] -0.026 | [7] 0 | [8] -0.004 | IRAK-1-4 Inhibitor I -0.006

FTL (UniProt P02792)
inactive: erlotinib -0.14 | [1] -0.599 | [2] -0.077 | [3] -0.027 | [4] -0.006 | [5] 0.11 | [6] 0.012 | [7] -0.063 | [8] -0.034 | IRAK-1-4 Inhibitor I 0.169

EDC3 (UniProt Q96F86)
inactive: erlotinib -0.008 | [1] -0.01 | [2] -0.023 | [3] -0.02 | [4] -0.031 | [5] 0.035 | [6] -0.011 | [7] -0.027 | [8] -0.013 | IRAK-1-4 Inhibitor I 0
